Reference: article PMC5700166

Assays:
[1] = target: T1, GST-Nv-NF-kB (Ser allele) (Nematostella vectensis, UniProt A7UNT2 2-411); assay: protein-binding microarray (PBM); PBM: ~300 nM protein, 6 mM HEPES pH 7.8, 80 mM KCl, 0.5 mM EDTA, 0.5 mM EGTA, 6% glycerol, 35 ng/ul poly-dIdC, 1% milk, 1 h, room temperature; Ap Aiptasia and Nv Nematostella (sea anemones) / Co Capsaspora / Aq Amphimedon (sponge) / Dm Drosophila / Hu human; RHD is the Rel homology domain; high values mean tight binding; conditions: dsDNA, one strand shown
T1 sequence: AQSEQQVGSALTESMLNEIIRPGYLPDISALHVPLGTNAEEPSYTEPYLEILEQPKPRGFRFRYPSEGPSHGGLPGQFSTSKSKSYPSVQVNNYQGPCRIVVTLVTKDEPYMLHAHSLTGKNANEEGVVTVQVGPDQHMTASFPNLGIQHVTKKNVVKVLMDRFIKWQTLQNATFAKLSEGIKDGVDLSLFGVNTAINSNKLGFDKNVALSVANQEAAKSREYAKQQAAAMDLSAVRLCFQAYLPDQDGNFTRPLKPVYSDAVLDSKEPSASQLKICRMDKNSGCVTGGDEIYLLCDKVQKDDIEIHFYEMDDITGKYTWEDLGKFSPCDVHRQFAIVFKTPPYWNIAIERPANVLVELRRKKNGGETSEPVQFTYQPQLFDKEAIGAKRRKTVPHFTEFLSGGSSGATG

GST-Hu-p50 = GST-Hu-p50 (Homo sapiens, UniProt P19838 7-356); assay: as above; conditions: dsDNA, one strand shown
Chain of GST-Hu-p50 (P19838 7-356): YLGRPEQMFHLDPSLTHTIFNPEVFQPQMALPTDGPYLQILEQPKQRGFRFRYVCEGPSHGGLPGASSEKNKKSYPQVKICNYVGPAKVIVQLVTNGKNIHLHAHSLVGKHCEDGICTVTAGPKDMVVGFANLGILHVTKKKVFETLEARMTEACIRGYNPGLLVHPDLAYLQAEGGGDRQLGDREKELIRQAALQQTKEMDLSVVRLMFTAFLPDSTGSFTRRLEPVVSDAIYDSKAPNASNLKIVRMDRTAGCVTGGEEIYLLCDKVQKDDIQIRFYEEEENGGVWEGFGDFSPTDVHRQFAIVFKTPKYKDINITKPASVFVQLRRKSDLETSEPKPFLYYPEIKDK

Row | Sequence | binding signal [1] [z-score] | binding signal (GST-Hu-p50) [z-score]
1 | CCGATTAACATCAAGTAAATCCCTGATGTTAATCGGGTCTTGATTCGCTTGACGCTGCTG | 1.71 | 2.28
2 | CCGATTAACATCAGGAAGTCCCATGATGTTAATCGGGTCTTGATTCGCTTGACGCTGCTG | 4.19 | 4.09
3 | CCGATTAACATCAGGGCATACCCTGATGTTAATCGGGTCTTGATTCGCTTGACGCTGCTG | 1.31 | 1.86
4 | CCGATTAACATCAAGGCATTCCCTGATGTTAATCGGGTCTTGATTCGCTTGACGCTGCTG | 2.11 | 1.31
5 | CCGATTAACATCAAAGCACCCCCTGATGTTAATCGGGTCTTGATTCGCTTGACGCTGCTG | 4.9 | –
6 | CCGATTAACATCAGGGGGAGTGATGATGTTAATCGGGTCTTGATTCGCTTGACGCTGCTG | 4.81 | 4.48
7 | CCGATTAACATCAATCGGGAAATTGATGTTAATCGGGTCTTGATTCGCTTGACGCTGCTG | 3.66 | 2.28
8 | CCGATTAACATCAAGGGGGGGGCTGATGTTAATCGGGTCTTGATTCGCTTGACGCTGCTG | 3.66 | –
9 | CCGATTAACATCAGGGGTTTAACTGATGTTAATCGGGTCTTGATTCGCTTGACGCTGCTG | 1.69 | 3.05
10 | CCGATTAACATCAGGGGGTATTATGATGTTAATCGGGTCTTGATTCGCTTGACGCTGCTG | 6.38 | –
11 | CCGATTAACATCAGAAATCCCGATGATGTTAATCGGGTCTTGATTCGCTTGACGCTGCTG | 2.04 | 2.55
12 | CCGATTAACATCACAACACCCCCTGATGTTAATCGGGTCTTGATTCGCTTGACGCTGCTG | 5.01 | 4.62
13 | CCGATTAACATCAGGTACTTCCATGATGTTAATCGGGTCTTGATTCGCTTGACGCTGCTG | 5.91 | 2.98
14 | CCGATTAACATCACGGCTTTCCCTGATGTTAATCGGGTCTTGATTCGCTTGACGCTGCTG | 3.48 | 2.19
15 | CCGATTAACATCAATCTACCCCCTGATGTTAATCGGGTCTTGATTCGCTTGACGCTGCTG | 4.13 | 4.39
16 | CCGATTAACATCAAGAATTCCCGTGATGTTAATCGGGTCTTGATTCGCTTGACGCTGCTG | 5.52 | 4.39
17 | CCGATTAACATCAGGGAATTAGATGATGTTAATCGGGTCTTGATTCGCTTGACGCTGCTG | 3.54 | 2
18 | CCGATTAACATCACGGTGGGAAATGATGTTAATCGGGTCTTGATTCGCTTGACGCTGCTG | 2.58 | 1.86
19 | CCGATTAACATCACATTCTCCCCTGATGTTAATCGGGTCTTGATTCGCTTGACGCTGCTG | 5.45 | 3.4
20 | CCGATTAACATCAAGGAGTCCCCTGATGTTAATCGGGTCTTGATTCGCTTGACGCTGCTG | 5.36 | –
21 | CCGATTAACATCAGGGACTCACCTGATGTTAATCGGGTCTTGATTCGCTTGACGCTGCTG | 2.72 | 3
22 | CCGATTAACATCACGGGATTTACTGATGTTAATCGGGTCTTGATTCGCTTGACGCTGCTG | 1.41 | 2.12
23 | CCGATTAACATCAAAAAAACACCTGATGTTAATCGGGTCTTGATTCGCTTGACGCTGCTG | 5.3 | –
24 | CCGATTAACATCACGTCCCCCCCTGATGTTAATCGGGTCTTGATTCGCTTGACGCTGCTG | 4.17 | 3.7
25 | CCGATTAACATCAGCACCCCCCCTGATGTTAATCGGGTCTTGATTCGCTTGACGCTGCTG | 3.4 | 4.3
26 | CCGATTAACATCACCCATCCCCCTGATGTTAATCGGGTCTTGATTCGCTTGACGCTGCTG | 4.96 | 4.2
